From PubChem BioAssay
ERAP1 HTS inh: ERAP1 (human) enzyme inhibition. inhibition, % at 10.7 µM. actives 0.15% (n = 340,000). recombinant ERAP1, Leu-AMC fluorescence, 60 min;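 active means mean replicate inhibition of at least 30%, or all replicates individually reaching that 30% level; inactive means mean below 30% and not every replicate reaching it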;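 further: 0% = neutral control wells and 100% = L-leucinethiol positive control wells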
PvdQ inh: P. aeruginosa PvdQ acylase inhibition | purified PvdQ acylase, fluorescence plate reader | inhibition, % at 10 µM | actives 0.063% (n = 340,000) | AID 488965; in the data active means inhibition above about 30%, passing the limit was not always enough;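 further: 0% = vehicle neutral wells and 100% = reference inhibitor wells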
ARNT TACC3 PPI: ARNT/TACC3 interaction disruption; actives 0.66% (n = 390,000); inhibition, % at 9.99 µM; AID 623870; AlphaScreen His-ARNT PAS-B/GST-TACC3 binding, luminescence; TACC3 fragment carries E629A point mutation;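 active means mean inhibition of replicates at least 50% and at least half of replicates each reaching 50%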;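 further: 0% = complete ARNT plus TACC3 wells and 100% = ARNT alone without TACC3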
Ecoli rRNA inh: inhibits bacterial ribosomal RNA function over humanized ribosomes | AID 720706 | E. coli WT GFP vs humanized-ribosome RFP mutants, fluorescence, 24 h; hits give low values; DMSO median 0, no signal -100 | GFP signal change (wild-type ribosome), % (no concentration beside the values) | actives 1.6% (n = 350,000);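 active means significant combined selectivity score with lowered wild-type GFP, culture density cut under 30%, mutant RFP and density less affected; inactive means any of these conditions unmet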
F508del corr: CFTR F508del correction in bronchial cells. activity (quench increase), % at 7.58 µM. CFBE cells, YFP halide quenching; stimulated with forskolin plus potentiator P3; % fluorescence drop versus neutral controls. AID 720511. actives 0.36% (n = 350,000);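 active means mean added fluorescence quench of at least 8% versus neutral control, with both replicates also reaching 8%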;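 further: cells transiently co-express mutant CFTR-F508del with the halide-sensitive YFP; corrector assay measuring rescue of mutant channel to the surface after 24 h compound exposure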
* = called active by the depositor; / = not tested or not shown; ! = repeats disagree. The list is not random: actives were taken first. Their share in the collection is about 2.1%.

SMILES | ERAP1 HTS inh | PvdQ inh | ARNT TACC3 PPI | Ecoli rRNA inh | F508del corr
O=C(O)[C@@H]1[C@@H](CO)[C@@H]2Cn3c(ccc(C4=CCCCC4)c3=O)[C@H]1N2CCc1ccccc1 | / | / | / | -4.5 | /
COc1ccccc1N1CCN(Cc2ccc(Br)cc2)CC1 | -6.2 | -4.1 | -2.8 | -28.0* | -6.4
O=c1[nH]c(=O)n(Cc2ccco2)c(O)c1/C=N/N1CCCCC1 | 2.1 | 2.5 | active | 15.6 | -4.8
O=C(c1ccc(Cl)cc1)C1CCCN(Cc2cccc3cccnc23)C1 (configuration not stated) | -2.1 | -2.5 | 5.5 | -23.4* | 3.1
CCCCC/C(=N/O)c1c(C)[nH]c2ccccc12 | -3.5 | -10.9 | 10.2 | -20.9* | 0.6
C=CCN1[C@@H]2CN(C(=O)NC(C)C)C[C@H]1C2c1ccc(Br)cc1 (some centres not stated) | / | / | / | 0.5 | /
O=C(c1ccc(Cl)cc1)C1CCCN(Cc2ccc3nonc3c2)C1 (configuration not stated) | 9.3 | -1.5 | 5.2 | -27.8* | 0.3
CN(C)[C@@H]1C(=O)C(C(N)=O)=C(O)[C@@]2(O)C(=O)C3=C(O)c4c(O)cccc4[C@@](C)(O)[C@H]3[C@H](O)[C@@H]12 | 2.0 | -3.1 | 51.6*! | / | 2.7
CCC(COC(=O)c1cc(OC)c(OC)c(OC)c1)(c1ccccc1)N(C)C (configuration not stated) | -4.4 | -3.3 | -13.4 | -6.9 | 9.0*!
C[N+](C)(C)CC1CCCC(C[N+](C)(C)C)C1=O (configuration not stated) | 75.3* | -5.2 | -7.7 | 4.7 | 3.2
FC(F)(F)CN1C[C@@H]2C(c3ccccc3)[C@H](C1)N2CC1CC1 (some centres not stated) | / | / | / | -1.8 | /
CCN1[C@@H]2c3ccc(-c4cccc(OC)c4)c(=O)n3C[C@H]1[C@H](CO)[C@H]2C(=O)OC | 0.5 | / | -0.3 | -3.3 | 0.4
CCCC/C(=N/O)c1c(C)[nH]c2ccccc12 | 0.1 | -19.0 | 5.4 | -10.9 | -0.3
CN(C)[C@@H]1C(=O)C(C(N)=O)=C(O)[C@@]2(O)C(=O)C3=C(O)c4c(O)cccc4[C@@](C)(O)C3C[C@@H]12 (some centres not stated) | 2.5 | 8.8 | 20.2 | / | -2.4
CCCN1[C@@H]2Cn3c(ccc(-c4cccc(OC)c4)c3=O)[C@H]1[C@@H](C(=O)OC)[C@@H]2CO | -0.7 | / | / | 2.3 | 0.7
CCCN1[C@@H]2c3ccc(-c4ccccc4)c(=O)n3C[C@H]1[C@H](CO)[C@H]2C(=O)OC | -0.3 | / | -3.3 | 1.6 | -2.6
COc1ccc(CC2C(=O)NC(=O)NC2=O)c(OC)c1 | / | -14.0 | -4.3 | / | /
CCn1c(NN=O)nc2ccccc21 | -5.1 | 3.7 | 48.3* | -3.6 | 1.4
COC(=O)[C@@H]1[C@@H](CO)[C@@H]2Cn3c(ccc(C4=CCCCC4)c3=O)[C@H]1N2C(=O)CC1CC1 | 7.9 | / | -1.5 | -1.1 | 0.3
CCCNC(=O)[C@H]1[C@H](CO)[C@H]2Cn3c(cccc3=O)[C@@H]1N2CCC | / | / | / | 3.3 | -1.8
Cc1nc(Cl)sc1C(=O)Nc1ccc2ccccc2c1 | -2.0 | -0.7 | -4.4 | -30.7* | 1.1
C[C@]12CCC3C(CC[C@H]4[C@@H](O)[C@H](O)CC[C@]34C)C1CCC2=O (some centres not stated) | -1.2 | -10.4 | -7.6 | -22.4* | -1.4
CCCCn1c(N)c(C(=O)OCCOC)c2nc3ccccc3nc21 | -28.9 | / | / | 1.7 | -0.7
C[C@@H]1O[C@@H](O[C@@H]2C=C3CC[C@@H]4C(CC[C@]5(C)[C@@H](c6ccc(=O)oc6)CC[C@]45O)[C@@]3(C)CC2)[C@H](O)[C@H](O)[C@H]1O (some centres not stated) | -1.3 | -6.8 | -6.6 | 2.5 | 23.6*
COC(=O)C1C(O)C(C)C(O)C(C)/C=C\C=C(/C)C(=O)Nc2c(C)c(OC(C)=O)c3c(c2O)C(=O)C(C)=C2OCOC(=C23)/C(C)=C/C(C)(O)C(O)C(C)C1O (configuration not stated) | 4.5 | -1.0 | 8.9 | -17.2* | -0.3
CC=Cc1ccc2n(c1=O)C[C@@H]1[C@@H](CO)[C@H](C(=O)O)[C@H]2N1S(=O)(=O)c1ccccc1F (mixture of isomers) | 4.0 | / | -1.3 | 2.4 | /
